Test results taken from PubChem BioAssay.
For some of these results: Results with a measured potency or affinity are listed apart. The source made the active and inactive calls. Unless noted, no rule for the calls is given here.

Assays:
[1] = antimalarial activity against Dd2 strain (AID 2302;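 active = growth inhibition above 50% at the single 2 µM test dose, taken to imply half-maximal potency below 2 µM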;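 also: 0% = DMSO untreated growth and 100% = chloroquine plus artemisinin killed control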); conditions: P. falciparum Dd2 in RBCs, LDH growth readout, 72 h; at 2 µM; stronger effect = higher value
[2] = HepG2 cytotoxicity, primary screen, cytotoxicity control for P. falciparum antimalarial project, cell-based, ATP luminescence (AID 2303;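 active = inhibition above 50%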;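 also: 0% = DMSO wells and 100% = digitonin-killed cells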); conditions: HepG2 viability, 24-48 h, at 10 µM, stronger effect = higher value
[3] = molecular target: L-lactate dehydrogenase (Plasmodium falciparum (isolate CDC / Honduras)) (UniProt Q27743); test: PfLDH activity inhibition – cell lysate, 3D7 strain, counter-screen for P. falciparum growth inhibition project (AID 2304);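 also: 0% = vehicle and 100% = reference inhibitor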; conditions: P. falciparum 3D7 crude extract, LDH APAD/NBT absorbance; at 2 µM; stronger effect = higher value
[4] = inhibition of 3D7 malaria parasite growth – strain 3D7 (AID 2306);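 also: 0% = DMSO wells and 100% = chloroquine plus artemisinin control wells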; conditions: P. falciparum 3D7 erythrocytic growth, LDH absorbance, 72 h; at 2 µM; stronger effect = higher value
[5] = molecular target: Calcium-dependent protein kinase 1 (Plasmodium falciparum (isolate 3D7)) (UniProt P62344); test: PfCDPK1 kinase inhibitors, biochemical, TCAMS library (AID 1159585; cut-off not given, nearly all actives have IC50 up to about 0.98 µM;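 also: inhibitors leave more ATP so luminescence rises with inhibition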); conditions: recombinant PfCDPK1, Kinase-Glo ATP depletion luminescence
[6] = molecular target: Plasmodium falciparum protein kinase 6 (PK6, PF3D7_1337100) (UniProt Q8IDW1); test: PfPK6 kinase inhibitors, biochemical, TCAMS library (AID 1159586); conditions: recombinant PfPK6, Kinase-Glo ATP depletion luminescence
[7] = molecular target: Protein kinase 7 (PK7), Plasmodium falciparum 3D7 (PF3D7_0213400) (UniProt Q7YTF7); test: inhibition of Plasmodium PK7 catalytic activity – biochemical, TCAMS antimalarial set, Kinase-Glo luminescence (AID 1159587); conditions: recombinant PfPK7, Kinase-Glo ATP depletion luminescence
[8] = molecular target: Calcium-dependent protein kinase 4 (Plasmodium falciparum (isolate 3D7)) (UniProt Q8IBS5); test: PfCDPK4 kinase inhibitors, biochemical, TCAMS library (AID 1159588; cut-off not given, nearly all actives have IC50 up to about 0.91 µM); conditions: recombinant PfCDPK4, Kinase-Glo ATP depletion luminescence
Sequence of Calcium-dependent protein kinase 4 (Plasmodium falciparum (isolate 3D7)) (Q8IBS5 whole entry, looked up): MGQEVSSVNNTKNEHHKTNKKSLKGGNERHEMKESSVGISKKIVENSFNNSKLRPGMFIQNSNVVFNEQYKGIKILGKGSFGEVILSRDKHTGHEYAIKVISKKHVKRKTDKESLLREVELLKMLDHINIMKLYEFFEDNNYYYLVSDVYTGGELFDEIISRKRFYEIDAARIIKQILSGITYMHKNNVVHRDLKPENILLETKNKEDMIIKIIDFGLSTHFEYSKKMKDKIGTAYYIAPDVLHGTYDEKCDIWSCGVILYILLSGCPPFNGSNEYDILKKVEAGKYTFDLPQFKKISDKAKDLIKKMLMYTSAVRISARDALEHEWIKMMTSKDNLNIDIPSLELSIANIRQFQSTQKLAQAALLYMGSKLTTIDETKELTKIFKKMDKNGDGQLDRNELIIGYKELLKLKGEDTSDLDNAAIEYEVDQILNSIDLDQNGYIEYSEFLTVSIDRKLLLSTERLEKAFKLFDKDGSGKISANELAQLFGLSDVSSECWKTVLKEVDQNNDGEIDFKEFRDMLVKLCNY

Sequence of Protein kinase 7 (PK7), Plasmodium falciparum 3D7 (PF3D7_0213400) (Q7YTF7 1-343): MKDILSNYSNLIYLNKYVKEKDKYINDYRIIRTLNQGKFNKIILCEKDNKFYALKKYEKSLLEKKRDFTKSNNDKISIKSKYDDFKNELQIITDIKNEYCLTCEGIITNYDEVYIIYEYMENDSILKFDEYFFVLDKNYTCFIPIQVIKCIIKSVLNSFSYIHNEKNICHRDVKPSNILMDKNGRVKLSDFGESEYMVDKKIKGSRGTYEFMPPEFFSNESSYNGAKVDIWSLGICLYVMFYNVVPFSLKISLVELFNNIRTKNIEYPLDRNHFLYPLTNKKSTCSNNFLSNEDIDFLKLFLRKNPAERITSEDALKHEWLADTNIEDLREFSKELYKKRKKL
Sequence of Plasmodium falciparum protein kinase 6 (PK6, PF3D7_1337100) (Q8IDW1 1-305): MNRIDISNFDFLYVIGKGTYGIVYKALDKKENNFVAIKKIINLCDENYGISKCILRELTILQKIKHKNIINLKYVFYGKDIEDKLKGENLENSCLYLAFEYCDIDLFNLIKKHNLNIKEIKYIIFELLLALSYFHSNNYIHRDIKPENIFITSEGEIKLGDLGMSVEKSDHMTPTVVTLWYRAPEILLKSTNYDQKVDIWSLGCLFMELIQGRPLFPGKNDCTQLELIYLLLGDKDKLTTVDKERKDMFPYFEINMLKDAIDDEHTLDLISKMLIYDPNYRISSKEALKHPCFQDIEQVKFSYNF
Sequence of L-lactate dehydrogenase (Plasmodium falciparum (isolate CDC / Honduras)) (Q27743 whole entry, looked up): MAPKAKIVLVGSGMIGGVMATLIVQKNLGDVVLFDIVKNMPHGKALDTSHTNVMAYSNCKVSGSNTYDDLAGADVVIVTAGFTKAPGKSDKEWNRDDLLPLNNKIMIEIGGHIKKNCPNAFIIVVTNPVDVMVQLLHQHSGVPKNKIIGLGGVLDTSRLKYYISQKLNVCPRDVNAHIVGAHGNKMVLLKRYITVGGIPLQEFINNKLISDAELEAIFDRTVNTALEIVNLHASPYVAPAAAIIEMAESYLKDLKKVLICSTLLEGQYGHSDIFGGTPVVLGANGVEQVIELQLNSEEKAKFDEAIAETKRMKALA
Sequence of Calcium-dependent protein kinase 1 (Plasmodium falciparum (isolate 3D7)) (P62344 whole entry, looked up): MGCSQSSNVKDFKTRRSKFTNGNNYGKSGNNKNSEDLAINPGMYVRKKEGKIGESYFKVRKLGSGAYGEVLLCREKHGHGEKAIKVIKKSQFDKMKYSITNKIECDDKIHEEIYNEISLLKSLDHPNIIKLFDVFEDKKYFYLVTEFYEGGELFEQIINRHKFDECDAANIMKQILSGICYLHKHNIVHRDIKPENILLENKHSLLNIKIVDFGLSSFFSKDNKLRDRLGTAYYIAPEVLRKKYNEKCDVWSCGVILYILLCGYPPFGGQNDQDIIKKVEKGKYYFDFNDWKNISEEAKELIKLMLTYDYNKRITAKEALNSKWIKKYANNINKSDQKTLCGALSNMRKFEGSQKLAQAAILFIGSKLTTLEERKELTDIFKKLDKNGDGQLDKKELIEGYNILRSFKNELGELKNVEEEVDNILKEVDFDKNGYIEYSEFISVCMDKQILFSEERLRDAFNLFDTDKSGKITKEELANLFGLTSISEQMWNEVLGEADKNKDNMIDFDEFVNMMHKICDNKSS

NC(N)=NN=CC(=O)Nc1cc([N+](=O)[O-])cc([N+](=O)[O-])c1
inactive: growth inhibition [1] -2% | inhibition [2] -5% | inhibition [3] -4% | outcome [5] | outcome [6] | outcome [7] | outcome [8]
active: growth inhibition [4] 100%

CN1CCN(CC(O)CNC(=O)Nc2ccc(Br)cc2)CC1 (stereo not drawn)
inactive: inhibition [2] 5% | inhibition [3] -2% | outcome [5] | outcome [6] | outcome [7] | outcome [8]
active: growth inhibition [1] 100% | growth inhibition [4] 100%

Cc1ccc(Cn2nc(Cl)c(N3CCNCC3)cc2=O)cc1NC(=O)Nc1ccc(-c2ccccc2)cc1
active: growth inhibition [1] 97% | inhibition [2] 100% | growth inhibition [4] 98%
inactive: inhibition [3] -5% | outcome [5] | outcome [6] | outcome [7] | outcome [8]

COc1cc(Cl)c(C)cc1-n1cc(C(=O)c2cc(Br)ccc2O)cc(C#N)c1=O
inactive: growth inhibition [1] 35% | inhibition [2] 3% | inhibition [3] -3% | outcome [5] | outcome [6] | outcome [7] | outcome [8]
active: growth inhibition [4] 95%

CCCc1c(C(=O)Nc2ccc3c(c2)CCN(C2CCC2)CC3)cnn1-c1ccc(Cl)cc1
inactive: growth inhibition [1] 12% | inhibition [3] 2% | outcome [5] | outcome [6] | outcome [7] | outcome [8]
active: inhibition [2] 64% | growth inhibition [4] 92%

COc1ccc(-c2cccc(CNC3CCN(C)CC3)c2)cc1S(=O)(=O)NCc1ccccc1
active: growth inhibition [4] 90%
inactive: growth inhibition [1] 22% | inhibition [2] 18% | inhibition [3] -5% | outcome [5] | outcome [6] | outcome [7] | outcome [8]

O=C(NCCCCCCNCc1ccc(-c2ccccc2)cc1)Nc1ccc(Cl)c(Cl)c1
inactive: growth inhibition [1] 2% | inhibition [2] 14% | inhibition [3] -1% | outcome [5] | outcome [6] | outcome [7] | outcome [8]
active: growth inhibition [4] 90%

COC(=O)c1ccc2nc(-c3cc(-c4cccc(-c5ccccc5)c4)cnc3N)[nH]c2c1
inactive: inhibition [2] 25% | inhibition [3] 5% | outcome [5] | outcome [6] | outcome [7] | outcome [8]
active: growth inhibition [1] 61% | growth inhibition [4] 101%

Nc1nc(N)c2cc3ccc(OCc4ccccc4)cc3nc2n1
active: growth inhibition [1] 75% | inhibition [2] 78% | growth inhibition [4] 100%
inactive: inhibition [3] 0% | outcome [5] | outcome [6] | outcome [7] | outcome [8]

Cc1onc(-c2ccccc2Cl)c1C(=O)Nc1cc(Cl)c(Cl)cc1Cl
active: growth inhibition [1] 57% | growth inhibition [4] 90%
inactive: inhibition [2] 3% | inhibition [3] 7% | outcome [5] | outcome [6] | outcome [7] | outcome [8]

CNC(=O)C1Cc2c([nH]c3cc(Br)ccc23)C2(CCN(CCc3ccccc3)CC2)N1 (stereo not drawn)
inactive: growth inhibition [1] 31% | inhibition [2] 10% | inhibition [3] -8% | outcome [5] | outcome [6] | outcome [7] | outcome [8]
active: growth inhibition [4] 101%

CCCc1cc(=O)oc2cc(OC)c(C(=O)CC(C)C)c(OC)c12
inactive: inhibition [2] 3% | inhibition [3] 2% | outcome [5] | outcome [6] | outcome [7] | outcome [8]
active: growth inhibition [1] 67% | growth inhibition [4] 81%

CCOc1cc(Br)c(C(C)NC(=O)c2ccccc2)cc1OCC (stereo not drawn)
inactive: growth inhibition [1] 10% | inhibition [2] -2% | inhibition [3] 5% | outcome [5] | outcome [6] | outcome [7] | outcome [8]
active: growth inhibition [4] 92%

OC1CCCN(Cc2ccc(-c3ccc(-c4nc5ccc(F)cc5[nH]4)cc3)cc2)C1 (stereo not drawn)
inactive: inhibition [3] 2% | outcome [5] | outcome [6] | outcome [7] | outcome [8]
active: growth inhibition [1] 79% | inhibition [2] 55% | growth inhibition [4] 100%

CN(C)CCCOc1ccc(CNCC(C)(C)c2nc(-c3ccc(Cl)c(O)c3)c(-c3ccncc3)[nH]2)cc1
inactive: inhibition [3] -2% | outcome [5] | outcome [6] | outcome [7] | outcome [8]
active: growth inhibition [1] 58% | inhibition [2] 64% | growth inhibition [4] 102%

O=C(Nc1cccc(-c2nn3ncccc3c2-c2ccnc(Nc3cccnc3)n2)c1)c1c(F)cccc1F
inactive: inhibition [2] 5% | inhibition [3] -2% | outcome [5] | outcome [6] | outcome [7] | outcome [8]
active: growth inhibition [1] 70% | growth inhibition [4] 96%

Cc1ccc(C)c(CN2CCC(CNC(=O)c3cc4ccc5cccnc5c4[nH]3)CC2)c1
inactive: growth inhibition [1] 10% | inhibition [2] 25% | inhibition [3] -3% | outcome [5] | outcome [6] | outcome [7] | outcome [8]
active: growth inhibition [4] 95%

OCC1CCCCN1Cc1cccc(-c2cccc(-c3nc4ccccc4[nH]3)c2)c1 (stereo not drawn)
inactive: growth inhibition [1] 4% | inhibition [2] 24% | inhibition [3] 0% | outcome [5] | outcome [6] | outcome [7] | outcome [8]
active: growth inhibition [4] 95%

CCOc1cc(C)ccc1N1CCN(CCCCNC(=O)c2ccc(NC(=O)c3ccc(Cl)cc3)cc2)CC1
active: growth inhibition [4] 100%
inactive: growth inhibition [1] 46% | inhibition [2] 19% | inhibition [3] -5% | outcome [5] | outcome [6] | outcome [7] | outcome [8]

Clc1cc(Nc2ncnc3sc(C#Cc4ncc[nH]4)cc23)ccc1OCc1ccccn1
active: growth inhibition [4] 101%
inactive: growth inhibition [1] 6% | inhibition [2] 10% | inhibition [3] -3% | outcome [5] | outcome [6] | outcome [7] | outcome [8]

O=C(Nc1ccccc1)N(Cc1cccc(-c2cccc(CNCCc3ccccc3)c2)c1)C1CCN(Cc2ccccc2)CC1
inactive: inhibition [3] 1% | outcome [5] | outcome [6] | outcome [7] | outcome [8]
active: growth inhibition [1] 87% | inhibition [2] 100% | growth inhibition [4] 100%

Cc1c(-c2ccc(C(=O)NC3CC(C)(C)NC(C)(C)C3)cc2)[nH]c2cc(Cl)c(Cl)cc12
active: growth inhibition [1] 68% | growth inhibition [4] 98%
inactive: inhibition [2] 34% | inhibition [3] 0% | outcome [5] | outcome [6] | outcome [7] | outcome [8]

FC(F)(F)c1ccc2nc(-c3ccc(-c4ccc(CN5CCN(c6cnccn6)CC5)cc4)s3)[nH]c2c1
inactive: inhibition [2] 23% | inhibition [3] -7% | outcome [5] | outcome [6] | outcome [7] | outcome [8]
active: growth inhibition [1] 99% | growth inhibition [4] 101%

COc1ccc(N2CCN(CCCOc3ccc(NC(=O)c4cc(Cl)cc(Cl)c4)cc3)CC2)c(OC)c1
inactive: growth inhibition [1] 41% | inhibition [2] 38% | inhibition [3] 2% | outcome [5] | outcome [6] | outcome [7] | outcome [8]
active: growth inhibition [4] 100%

CCCc1ccccc1OCC(O)CN(C1CCCC1)C1CCCC1 (stereo not drawn)
inactive: inhibition [2] 49% | inhibition [3] -7% | outcome [5] | outcome [6] | outcome [7] | outcome [8]
active: growth inhibition [1] 97% | growth inhibition [4] 97%

CC(C)c1ccc(NC(=O)c2ccc(CN3CCCN(Cc4cccc(Cl)c4)CC3)cc2)cc1
inactive: growth inhibition [1] 12% | inhibition [2] 45% | inhibition [3] 5% | outcome [5] | outcome [6] | outcome [7] | outcome [8]
active: growth inhibition [4] 90%

O=C(/C=C/c1ccc(Cl)c(Cl)c1)NCCCCCN1CCC(CCNC(=O)c2snnc2-c2ccccc2)CC1
active: inhibition [2] 54% | growth inhibition [4] 89%
inactive: growth inhibition [1] 1% | inhibition [3] -2% | outcome [5] | outcome [6] | outcome [7] | outcome [8]

CCCCCCCN1CCC(CC(=O)Nc2ccnc3ccc(OC)cc23)CC1
inactive: inhibition [2] 15% | inhibition [3] -2% | outcome [5] | outcome [6] | outcome [7] | outcome [8]
active: growth inhibition [1] 52% | growth inhibition [4] 97%

CCN(CCCN1CCCCC1)c1cc(C)nc(Nc2ccc(Oc3ccccc3)cc2)n1
active: growth inhibition [1] 99% | inhibition [2] 50% | growth inhibition [4] 101%
inactive: inhibition [3] -3% | outcome [5] | outcome [6] | outcome [7] | outcome [8]

O=C(/C=C/c1ccc(Cl)c(Cl)c1)NCCCCCN1CCCN(C(=S)Nc2ccc(Cl)c(Cl)c2)CC1
active: growth inhibition [4] 96%
inactive: growth inhibition [1] -3% | inhibition [2] 16% | inhibition [3] -3% | outcome [5] | outcome [6] | outcome [7] | outcome [8]

O=c1cc(NCCCNCc2cccc(OC(F)(F)C(F)F)c2)[nH]c2ccccc12
active: growth inhibition [4] 81%
inactive: growth inhibition [1] 7% | inhibition [2] 6% | inhibition [3] -5% | outcome [5] | outcome [6] | outcome [7] | outcome [8]

Cc1ccc(C2(C)CC(C)(C)N(C(=O)COc3ccc4ccccc4c3)c3ccccc32)cc1 (stereo not drawn)
inactive: inhibition [2] 0% | inhibition [3] -2% | outcome [5] | outcome [6] | outcome [7] | outcome [8]
active: growth inhibition [1] 98% | growth inhibition [4] 100%

COc1ccc(N2C(=O)C3C(C2=O)C2(C)c4ccccc4C3(C)c3ccccc32)c([N+](=O)[O-])c1 (stereo not drawn)
inactive: inhibition [2] 11% | inhibition [3] 7% | outcome [5] | outcome [6] | outcome [7] | outcome [8]
active: growth inhibition [1] 54% | growth inhibition [4] 99%

Oc1ccc(Cl)cc1CN1CCC2(CCCN(CC3CCC3)C2)C1 (stereo not drawn)
active: growth inhibition [1] 94% | growth inhibition [4] 100%
inactive: inhibition [2] 5% | inhibition [3] -2% | outcome [5] | outcome [6] | outcome [7] | outcome [8]

O=C(c1ccc([N+](=O)[O-])o1)N1CCN(c2ccccc2)CC1
inactive: inhibition [2] 44% | inhibition [3] 0% | outcome [5] | outcome [6] | outcome [7] | outcome [8]
active: growth inhibition [1] 72% | growth inhibition [4] 94%

O=C(Nc1ccc(-c2ccc(-c3nc4ccccc4[nH]3)cc2)cc1)Nc1ccc(Cl)c(Cl)c1
active: growth inhibition [1] 100% | inhibition [2] 68% | growth inhibition [4] 102%
inactive: inhibition [3] 4% | outcome [5] | outcome [6] | outcome [7] | outcome [8]

O=C(NC1CCN(Cc2ccccc2)CC1)c1ccc(CNC2CCN(Cc3ccccc3)CC2)cc1
inactive: inhibition [2] 14% | inhibition [3] 3% | outcome [5] | outcome [6] | outcome [7] | outcome [8]
active: growth inhibition [1] 58% | growth inhibition [4] 99%

Cc1nc(-c2cccc(C(F)(F)F)c2)n2nc(Nc3ccc(OCCN4CCCC4)cc3)ncc12
inactive: growth inhibition [1] 29% | inhibition [2] 30% | inhibition [3] -3% | outcome [5] | outcome [6] | outcome [7] | outcome [8]
active: growth inhibition [4] 99%

CCC1(CC)N=C(N)N=C(N)C1c1ccc(Cl)c(Cl)c1 (stereo not drawn)
active: growth inhibition [4] 98%
inactive: growth inhibition [1] 20% | inhibition [2] -16% | inhibition [3] 7% | outcome [5] | outcome [6] | outcome [7] | outcome [8]

CC(=O)Nc1ccc(C(=O)NC2CCN(c3ccnc4cc(Cl)ccc34)CC2)cc1
inactive: inhibition [2] 5% | inhibition [3] -4% | outcome [5] | outcome [6] | outcome [7] | outcome [8]
active: growth inhibition [1] 99% | growth inhibition [4] 101%

Cc1cc(NC(=O)c2ccco2)ccc1OC1CCN(Cc2ccc(C#N)cc2)CC1
active: growth inhibition [1] 89% | growth inhibition [4] 92%
inactive: inhibition [2] 2% | inhibition [3] -1% | outcome [5] | outcome [6] | outcome [7] | outcome [8]
